Data: PubChem BioAssay
Inconclusive results are not listed. Active and inactive are the calls of the source.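 The calls were made as follows, unless noted: active = inhibition above 50%, about 3 SD of the validation set; inactive = the rest.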

How the values were obtained:
[1] = yeast TOR pathway RPL19A-GFP modulators, primary screen, cell-based, S. cerevisiae, multiplex flow cytometry (AID 1862; in the data active = percent of DMSO control GFP below about 86%;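 also: lower values mimic rapamycin by blocking the RPL19A rise seen in DMSO cells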); conditions: S. cerevisiae RPL19A-GFP strain, flow cytometry fluorescence, 3 h; at 10 µM; stronger effect = lower value
[2] = modulators of MEP2-GFP levels in yeast, primary screen, S. cerevisiae, multiplex flow cytometry (AID 1867;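 active = GFP response, as percent of the DMSO control, above the screen-wide mean plus 3 SD, about 139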;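 also: median GFP channel fluorescence of barcode-gated MEP2-GFP cells measured by flow cytometry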); conditions: S. cerevisiae MEP2-GFP strain, 3 h, at 10 µM, stronger effect = higher value, 100% means same as DMSO wells
[3] = modulators of CIT2-GFP expression in yeast, primary screen, S. cerevisiae, GFP fusion, multiplex flow cytometry (AID 1870;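 active = percent response above a set limit, the screen-wide mean plus 3 SD, cut at about 130% in these data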;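 also: barcoded CIT2-GFP strain pooled with four other GFP strains with rapamycin as positive control; median GFP fluorescence per well over plate mean of DMSO wells so 100% = DMSO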); conditions: 3 h, at 10 µM, stronger effect = higher value
[4] = modulators of LAP4-GFP expression in yeast, primary screen, S. cerevisiae, multiplex flow cytometry (AID 1873;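 active = GFP signal, as percent of the solvent control, above the screen mean plus 3 SD, about 149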); conditions: 3 h, at 10 µM, stronger effect = higher value
[5] = modulators of AGP1-GFP expression in yeast TOR pathway, primary screen, cell-based, multiplex flow cytometry, S. cerevisiae (AID 1887;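 active = GFP signal above the screen-wide mean plus 3 SD, that is over about 124.5% of the solvent control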;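 also: AGP1-GFP fusion strain of S. cerevisiae within a five-strain barcoded multiplex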); conditions: 3 h, at 10 µM, stronger effect = higher value
[6] = inhibitors of CD8+ T cell-vesicle binding, pilot screen, LFA-1/ICAM-1 modulator project, MLPCN validation set, flow cytometry (AID 2523;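 active = response below a set limit, under 55% cells CD8-positive and vesicle-bound, and CD8 cells' 90th-percentile brightness under 279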;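 as to vesicle binding response: mean PE anti-B7-1 fluorescence of CD8+ cells relative to row control; 100% = QL9-loaded vesicles with DMSO vehicle in the same plate row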); conditions: 2C mouse CD8+ T cells, at 7 µM, stronger effect = lower value; double positive events: measured here: CD8+/vesicle+ event percentage
[7] = molecular target: Integrin beta-1 (Homo sapiens) + Integrin alpha-4 (Homo sapiens) (UniProt P13612+P05556); experiment: inhibition of HUTS-21 binding to VLA-4, pilot screen, VLA-4 allosteric modulator project, U937 cells, HUTS-21 mAb, flow cytometry, validation set (AID 2674); conditions: HUTS-21 LIBS mAb binding, at 6.7 µM, stronger effect = higher value, binding induced by LDV ligand;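 also: antibody binding induced by the VLA-4 ligand LDV present at three times its Kd; 0% = LDV ligand with antibody and no compound and 100% = antibody without LDV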
[8] = superoxide lowering in aged yeast cells, pilot screen, validation compound set (AID 2706;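 active = superoxide response below 65% of plate, a cut near 3 SD across the whole screen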;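 also: yeast exposed to compound for one week at 30 degrees C before staining; 100% = mean of all compound wells on the same plate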); conditions: S. cerevisiae aging, superoxide DHE fluorescence; at 10 µM; stronger effect = lower value
[9] = molecular target: Beta-adrenergic receptor kinase 1 (Homo sapiens) (UniProt P25098); experiment: GRK2 binders displacing RNA aptamer, biochemical, validation, human GRK2, bead flow cytometry (AID 488806;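 active = aptamer binding inhibition above 30%, about 3 SD of noise from non-fluorescent compounds; inactive = inhibition at or below 30%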); conditions: bead-bound GRK2, FAM-aptamer displacement, at 10 µM, stronger effect = higher value
[10] = molecular target: Beta-2 adrenergic receptor (Homo sapiens) (UniProt P07550); experiment: beta2AR agonists driving receptor internalization, pilot screen, cell-based, FAP fluorogen, flow cytometry, validation set (AID 504459;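 active = percent response above 42, roughly 3 SD of non-fluorescent test compounds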;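 also: agonist-driven loss of surface beta2AR via internalization measured by FAP dye flow cytometry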); conditions: Am2.2-beta2AR cells, FAP surface receptor flow cytometry; at 10 µM; stronger effect = higher value
[11] = molecular target: AP-2 complex subunit beta (Homo sapiens) (UniProt P63010); experiment: inhibitors of arrestin peptide binding to AP2, pilot screen, biochemical, validation set, GST-AP2 beads, flow cytometry (AID 504541;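 active = inhibition above 54%, about 3 SD of non-fluorescent compounds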;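 also: AP2 carries R879A mutation and is captured from E. coli lysate; bead-bound FITC arrestin peptide fluorescence measuring arrestin peptide binding to AP2; 0% = DMSO wells and 100% = excess unlabeled arrestin peptide control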); conditions: FITC arrestin peptide, at 10 µM, stronger effect = higher value, AP2 beta2 appendage fragment, R879A mutant
[12] = yeast V-ATPase proton transport modulators, S. cerevisiae, pHLuorin, HTS validation (AID 504600; in the data active = response above about 15%;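 also: plate controls were DMSO for no effect and reference compound for full effect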); conditions: S. cerevisiae pHLuorin cytosolic pH, at 10 µM, stronger effect = higher value
[13] = tested on: anti-desmoglein-3 scFv antibody binding to human DSG3; experiment: inhibitors of anti-DSG3 scFv binding to DSG3, pilot screen, biochemical, validation compound set, bead-based, flow cytometry (AID 588368;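 active = binding below the plate cutoff, the plate median minus 3 SD, with a reading above zero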;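 also: signal is the median channel fluorescence of bead-bound GFP antibody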); conditions: Protein G beads, DSG3-Fc, scFv-GFP binding, at 10 µM, stronger effect = lower value
[14] = inhibitors of fungal efflux pumps CDR1, CDR2, MDR1, pilot screen, validation compound set, multiplex, phenotypic (AID 588506;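 active = efflux inhibition above 0.42, the validation set average plus 4 SD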;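 also: Nile Red retained in cells so higher fluorescence means more efflux inhibition; 0 = negative control wells and 1 = enniatin B 25 µM full block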); conditions: S. cerevisiae pump-expressing triplex, Nile Red efflux flow cytometry; at 10 µM; stronger effect = higher value; the pumps come from Candida albicans
[15] = molecular target: ATP-binding cassette sub-family B member 6 (Homo sapiens) (UniProt Q9NP58); experiment: ABCB6 transporter inhibitors, pilot screen, K562-ABCB6 cells, flow cytometry, validation set (AID 588550;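 active = inhibition above the screen-wide mean plus 3 SD, about 51%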;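 also: 0% = DMSO wells and 100% = benzethonium chloride 70 µM positive control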); conditions: K562-ABCB6 porphyrin accumulation, 1 h, at 10 µM, stronger effect = higher value
[16] = promoters of myeloid differentiation in arrested cells, primary screen, cell-based, GFP/MAC1 double positive, flow cytometry, validation set (AID 588685;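 active = differentiation response of at least 50%, scaled between solvent and reference control, from cells with both markers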;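 also: compound exposure lasts four days before antibody staining and flow analysis; 0% = DMSO wells and 100% = 5 µM fulvestrant positive control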); conditions: ER-HoxA9 marrow cells, stronger effect = higher value, normalized: vehicle 0, fulvestrant 100

Beta-2 adrenergic receptor (Homo sapiens), sequence (P07550 whole entry, looked up): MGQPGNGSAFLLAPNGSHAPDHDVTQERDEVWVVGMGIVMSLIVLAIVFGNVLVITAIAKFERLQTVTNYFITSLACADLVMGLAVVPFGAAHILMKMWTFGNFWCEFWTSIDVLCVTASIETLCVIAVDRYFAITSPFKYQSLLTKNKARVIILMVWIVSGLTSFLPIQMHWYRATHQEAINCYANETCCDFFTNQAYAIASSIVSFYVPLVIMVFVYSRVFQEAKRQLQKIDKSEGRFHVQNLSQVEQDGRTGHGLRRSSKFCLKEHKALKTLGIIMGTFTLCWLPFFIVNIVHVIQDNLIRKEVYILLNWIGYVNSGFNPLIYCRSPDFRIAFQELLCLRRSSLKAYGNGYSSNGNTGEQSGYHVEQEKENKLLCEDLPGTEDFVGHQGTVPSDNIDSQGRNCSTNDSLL
ATP-binding cassette sub-family B member 6 (Homo sapiens), sequence (Q9NP58 whole entry, looked up): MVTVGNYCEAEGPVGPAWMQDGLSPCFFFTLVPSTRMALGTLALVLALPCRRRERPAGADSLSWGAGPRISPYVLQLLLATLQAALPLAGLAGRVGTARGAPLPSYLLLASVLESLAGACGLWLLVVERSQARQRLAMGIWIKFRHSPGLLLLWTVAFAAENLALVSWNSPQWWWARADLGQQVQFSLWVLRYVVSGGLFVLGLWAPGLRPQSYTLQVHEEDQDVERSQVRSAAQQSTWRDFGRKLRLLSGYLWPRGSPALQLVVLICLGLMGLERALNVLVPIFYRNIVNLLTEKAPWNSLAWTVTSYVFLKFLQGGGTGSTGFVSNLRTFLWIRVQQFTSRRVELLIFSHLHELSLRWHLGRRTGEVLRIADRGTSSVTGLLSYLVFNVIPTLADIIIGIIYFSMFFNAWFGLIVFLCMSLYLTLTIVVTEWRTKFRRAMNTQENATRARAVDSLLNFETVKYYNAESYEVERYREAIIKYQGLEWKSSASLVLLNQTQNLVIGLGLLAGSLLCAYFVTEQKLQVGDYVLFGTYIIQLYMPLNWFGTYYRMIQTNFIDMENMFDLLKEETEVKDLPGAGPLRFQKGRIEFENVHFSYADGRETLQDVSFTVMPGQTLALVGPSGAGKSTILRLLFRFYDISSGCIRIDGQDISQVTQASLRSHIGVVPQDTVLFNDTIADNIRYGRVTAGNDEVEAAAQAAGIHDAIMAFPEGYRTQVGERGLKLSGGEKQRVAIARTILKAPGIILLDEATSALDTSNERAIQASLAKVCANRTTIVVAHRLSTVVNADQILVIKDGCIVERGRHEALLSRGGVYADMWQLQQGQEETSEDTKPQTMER
Integrin beta-1 (Homo sapiens) + Integrin alpha-4 (Homo sapiens), sequence (P05556 whole entry, looked up): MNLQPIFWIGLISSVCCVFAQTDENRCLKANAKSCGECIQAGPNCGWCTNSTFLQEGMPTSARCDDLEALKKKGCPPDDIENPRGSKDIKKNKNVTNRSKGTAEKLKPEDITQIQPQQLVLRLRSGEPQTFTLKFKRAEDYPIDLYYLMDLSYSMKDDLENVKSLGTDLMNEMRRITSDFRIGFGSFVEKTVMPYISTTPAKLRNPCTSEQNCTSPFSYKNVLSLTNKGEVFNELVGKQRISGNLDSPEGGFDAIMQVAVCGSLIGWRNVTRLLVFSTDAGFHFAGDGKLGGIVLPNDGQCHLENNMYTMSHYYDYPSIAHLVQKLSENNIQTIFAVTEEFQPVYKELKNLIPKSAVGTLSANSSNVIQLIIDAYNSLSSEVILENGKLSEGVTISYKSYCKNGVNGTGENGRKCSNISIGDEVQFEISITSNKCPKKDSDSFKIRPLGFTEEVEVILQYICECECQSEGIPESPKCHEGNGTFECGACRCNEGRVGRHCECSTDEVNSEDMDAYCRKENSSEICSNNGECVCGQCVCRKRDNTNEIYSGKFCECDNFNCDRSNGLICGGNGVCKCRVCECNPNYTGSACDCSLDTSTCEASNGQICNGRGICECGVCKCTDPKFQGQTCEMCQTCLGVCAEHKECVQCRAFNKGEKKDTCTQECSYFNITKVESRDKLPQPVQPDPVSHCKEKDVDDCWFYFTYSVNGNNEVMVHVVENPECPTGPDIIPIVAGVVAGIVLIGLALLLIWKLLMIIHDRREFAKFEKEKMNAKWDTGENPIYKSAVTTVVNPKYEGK
Integrin beta-1 (Homo sapiens) + Integrin alpha-4 (Homo sapiens), sequence (P13612 whole entry, looked up): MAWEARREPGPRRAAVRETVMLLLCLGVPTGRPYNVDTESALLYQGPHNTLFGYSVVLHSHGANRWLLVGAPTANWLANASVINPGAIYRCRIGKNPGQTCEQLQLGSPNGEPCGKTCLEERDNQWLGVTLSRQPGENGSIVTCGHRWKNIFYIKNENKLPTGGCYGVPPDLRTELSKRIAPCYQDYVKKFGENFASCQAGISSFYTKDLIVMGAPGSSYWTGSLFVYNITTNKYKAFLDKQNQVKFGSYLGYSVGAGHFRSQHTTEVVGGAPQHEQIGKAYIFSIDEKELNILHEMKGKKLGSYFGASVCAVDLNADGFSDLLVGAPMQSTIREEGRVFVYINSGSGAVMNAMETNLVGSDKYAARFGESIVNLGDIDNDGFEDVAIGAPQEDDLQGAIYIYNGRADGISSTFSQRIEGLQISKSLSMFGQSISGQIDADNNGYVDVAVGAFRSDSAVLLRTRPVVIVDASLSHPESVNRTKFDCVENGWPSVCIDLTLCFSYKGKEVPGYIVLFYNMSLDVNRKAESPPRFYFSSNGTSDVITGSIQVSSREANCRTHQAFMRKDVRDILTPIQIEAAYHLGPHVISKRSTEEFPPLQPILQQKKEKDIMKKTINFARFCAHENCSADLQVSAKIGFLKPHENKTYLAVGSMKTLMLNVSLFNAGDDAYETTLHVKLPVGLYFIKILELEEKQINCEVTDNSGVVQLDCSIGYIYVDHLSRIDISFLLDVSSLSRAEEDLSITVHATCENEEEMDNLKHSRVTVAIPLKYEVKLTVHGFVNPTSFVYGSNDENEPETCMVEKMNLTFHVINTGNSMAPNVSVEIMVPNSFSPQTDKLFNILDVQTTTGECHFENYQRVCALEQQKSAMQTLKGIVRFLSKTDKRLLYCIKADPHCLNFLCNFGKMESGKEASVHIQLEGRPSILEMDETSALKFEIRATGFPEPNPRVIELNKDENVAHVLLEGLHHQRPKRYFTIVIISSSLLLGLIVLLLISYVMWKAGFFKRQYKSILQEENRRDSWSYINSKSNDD
Beta-adrenergic receptor kinase 1 (Homo sapiens), sequence (P25098 whole entry, looked up): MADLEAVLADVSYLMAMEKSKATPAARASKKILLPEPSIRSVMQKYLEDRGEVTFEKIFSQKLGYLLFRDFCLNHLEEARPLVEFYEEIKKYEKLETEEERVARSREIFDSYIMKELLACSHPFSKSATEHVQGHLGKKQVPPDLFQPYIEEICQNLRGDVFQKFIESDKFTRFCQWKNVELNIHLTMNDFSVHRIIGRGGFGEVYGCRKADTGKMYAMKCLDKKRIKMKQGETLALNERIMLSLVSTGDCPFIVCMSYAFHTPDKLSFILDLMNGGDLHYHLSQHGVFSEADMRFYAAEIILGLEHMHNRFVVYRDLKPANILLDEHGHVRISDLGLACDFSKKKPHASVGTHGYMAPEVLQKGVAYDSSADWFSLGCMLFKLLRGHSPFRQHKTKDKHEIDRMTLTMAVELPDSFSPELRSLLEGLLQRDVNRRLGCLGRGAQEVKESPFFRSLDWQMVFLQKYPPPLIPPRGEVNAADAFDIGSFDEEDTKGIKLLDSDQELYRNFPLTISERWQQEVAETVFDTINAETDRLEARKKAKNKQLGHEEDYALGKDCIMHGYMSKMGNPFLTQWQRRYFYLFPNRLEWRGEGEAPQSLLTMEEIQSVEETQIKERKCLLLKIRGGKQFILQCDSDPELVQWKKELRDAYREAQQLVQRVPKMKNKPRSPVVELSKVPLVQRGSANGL
AP-2 complex subunit beta (Homo sapiens), sequence (P63010 whole entry, looked up, the tested form may be a part, one chain of several): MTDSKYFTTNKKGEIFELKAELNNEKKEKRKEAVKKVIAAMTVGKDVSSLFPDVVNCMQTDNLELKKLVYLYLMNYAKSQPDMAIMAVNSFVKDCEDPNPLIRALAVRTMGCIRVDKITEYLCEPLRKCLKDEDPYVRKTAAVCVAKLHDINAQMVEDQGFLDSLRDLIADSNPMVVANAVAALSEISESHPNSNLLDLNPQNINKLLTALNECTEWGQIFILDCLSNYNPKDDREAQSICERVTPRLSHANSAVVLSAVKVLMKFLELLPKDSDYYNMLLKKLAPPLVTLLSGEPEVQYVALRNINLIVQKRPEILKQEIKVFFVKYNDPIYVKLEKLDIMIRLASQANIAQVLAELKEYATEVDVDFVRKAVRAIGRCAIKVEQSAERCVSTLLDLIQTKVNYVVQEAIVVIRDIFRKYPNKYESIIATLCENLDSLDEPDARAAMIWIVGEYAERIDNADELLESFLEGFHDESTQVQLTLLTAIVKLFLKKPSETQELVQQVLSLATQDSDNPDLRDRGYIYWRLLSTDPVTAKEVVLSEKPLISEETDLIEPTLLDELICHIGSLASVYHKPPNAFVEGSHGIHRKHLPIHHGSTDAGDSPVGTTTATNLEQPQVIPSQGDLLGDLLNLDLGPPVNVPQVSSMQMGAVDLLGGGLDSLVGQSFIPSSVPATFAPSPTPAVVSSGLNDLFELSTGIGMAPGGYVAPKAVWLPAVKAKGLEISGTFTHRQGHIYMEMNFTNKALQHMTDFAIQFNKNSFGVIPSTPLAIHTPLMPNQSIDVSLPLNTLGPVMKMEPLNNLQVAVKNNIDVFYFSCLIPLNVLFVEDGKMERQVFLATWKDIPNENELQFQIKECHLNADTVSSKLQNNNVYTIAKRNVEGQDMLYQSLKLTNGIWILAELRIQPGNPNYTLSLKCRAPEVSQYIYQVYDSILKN

CN1CC2CCCC3(C1)C(=O)NC1(CCCCC1)N=C23 (stereo not given)
58.9%: double positive events [6]
inactive: percent of DMSO control GFP [1] 105% | GFP response vs DMSO [2] 105% | percent response of DMSO control [3] 111% | GFP response vs DMSO [4] 97.3% | GFP response, % of DMSO [5] 107% | vesicle binding response [6] 281% | inhibition [7] 3.7% | superoxide response (% of plate) [8] 103% | aptamer binding inhibition [9] 1% | response [10] -7.22% | inhibition [11] -5.67% | response [12] 3.54% | binding (% of control) [13] 99% | efflux inhibition (fraction of control) [14] -0.26 | inhibition [15] 1% | differentiation response [16] -6.6%

NC(N)=NC(N)=NCCc1ccccc1
inactive: percent of DMSO control GFP [1] 101% | GFP response vs DMSO [2] 112% | percent response of DMSO control [3] 100% | GFP response vs DMSO [4] 94% | GFP response, % of DMSO [5] 100% | vesicle binding response [6] 210% | inhibition [7] 3.7% | superoxide response (% of plate) [8] 105% | aptamer binding inhibition [9] 0% | response [10] -4.33% | inhibition [11] 7.19% | response [12] -3.91% | binding (% of control) [13] 88.8% | efflux inhibition (fraction of control) [14] 0.24 | inhibition [15] -4% | differentiation response [16] -8.55%
59.4%: double positive events [6]

COc1ccc(N2CCN(C(=S)NCc3ccccc3)CC2)cc1
inactive: percent of DMSO control GFP [1] 91.7% | GFP response vs DMSO [2] 133% | percent response of DMSO control [3] 101% | GFP response vs DMSO [4] 81.4% | GFP response, % of DMSO [5] 88.2% | vesicle binding response [6] 171% | inhibition [7] 0.64% | superoxide response (% of plate) [8] 82.1% | aptamer binding inhibition [9] 2% | response [10] -3.32% | inhibition [11] 30.1% | response [12] -3.6% | binding (% of control) [13] 108% | efflux inhibition (fraction of control) [14] 0.16 | inhibition [15] 0% | differentiation response [16] 4.09%
65.5%: double positive events [6]

CCC1(c2ccccc2)NC(=S)N(c2ccc(C)c(C)c2)N1 (stereo not given)
inactive: percent of DMSO control GFP [1] 100% | GFP response vs DMSO [2] 106% | percent response of DMSO control [3] 105% | GFP response vs DMSO [4] 108% | GFP response, % of DMSO [5] 108% | vesicle binding response [6] 184% | inhibition [7] 5.69% | superoxide response (% of plate) [8] 107% | aptamer binding inhibition [9] 2% | response [10] -12.6% | inhibition [11] 1.79% | response [12] 2.75% | binding (% of control) [13] 105% | efflux inhibition (fraction of control) [14] 0.04 | inhibition [15] 3% | differentiation response [16] -12.9%
59.8%: double positive events [6]

Cc1ccc2[nH]c(=O)c(Cc3ccccc3)c(O)c2c1
inactive: percent of DMSO control GFP [1] 102% | GFP response vs DMSO [2] 105% | percent response of DMSO control [3] 107% | GFP response vs DMSO [4] 94.7% | GFP response, % of DMSO [5] 102% | vesicle binding response [6] 224% | inhibition [7] 3.7% | superoxide response (% of plate) [8] 105% | aptamer binding inhibition [9] 0% | response [10] -3.71% | inhibition [11] -9.35% | response [12] 4.49% | binding (% of control) [13] 90.6% | efflux inhibition (fraction of control) [14] -0.07 | inhibition [15] -1% | differentiation response [16] -8.55%
60.7%: double positive events [6]

O=C(NCCNc1ccc(Cl)cc1[N+](=O)[O-])c1cccnc1
57.5%: double positive events [6]
inactive: percent of DMSO control GFP [1] 100% | GFP response vs DMSO [2] 102% | percent response of DMSO control [3] 102% | GFP response vs DMSO [4] 106% | GFP response, % of DMSO [5] 98.9% | vesicle binding response [6] 13.3% | inhibition [7] 5.41% | superoxide response (% of plate) [8] 102% | aptamer binding inhibition [9] -6% | response [10] -6.88% | inhibition [11] 20% | response [12] 0.22% | binding (% of control) [13] 100% | efflux inhibition (fraction of control) [14] -0.22 | inhibition [15] 4% | differentiation response [16] 8.02%

CS(=O)c1ccccc1O (stereo not given)
67.1%: double positive events [6]
inactive: percent of DMSO control GFP [1] 103% | GFP response vs DMSO [2] 98.8% | percent response of DMSO control [3] 92.8% | GFP response vs DMSO [4] 93% | GFP response, % of DMSO [5] 99.2% | vesicle binding response [6] 144% | inhibition [7] 8.28% | aptamer binding inhibition [9] 0% | response [10] 33.6% | inhibition [11] 38.1% | response [12] 0.1% | binding (% of control) [13] 101% | efflux inhibition (fraction of control) [14] -0.15 | inhibition [15] 11% | differentiation response [16] 3.45%
active: superoxide response (% of plate) [8] 47.1%

O=C(N/C(=C/C=C\c1ccccc1)C(=O)N1CCOCC1)c1ccc(Br)cc1
65.2%: double positive events [6]
inactive: percent of DMSO control GFP [1] 98.4% | GFP response vs DMSO [2] 107% | percent response of DMSO control [3] 100% | GFP response vs DMSO [4] 123% | GFP response, % of DMSO [5] 115% | vesicle binding response [6] 185% | inhibition [7] 2.29% | superoxide response (% of plate) [8] 84.9% | aptamer binding inhibition [9] 1% | response [10] -28% | inhibition [11] 6.94% | response [12] 2.4% | binding (% of control) [13] 103% | efflux inhibition (fraction of control) [14] 0.42 | inhibition [15] 2% | differentiation response [16] -6.96%

CCOC(=O)C(NC(C)=O)C(O)c1ccc([N+](=O)[O-])cc1 (stereo not given)
57.3%: double positive events [6]
inactive: percent of DMSO control GFP [1] 99.5% | GFP response vs DMSO [2] 105% | percent response of DMSO control [3] 85.3% | GFP response vs DMSO [4] 124% | GFP response, % of DMSO [5] 99.2% | vesicle binding response [6] 211% | inhibition [7] -3.16% | superoxide response (% of plate) [8] 103% | aptamer binding inhibition [9] 0% | response [10] 4.84% | inhibition [11] -1.65% | response [12] -1.89% | binding (% of control) [13] 99.7% | efflux inhibition (fraction of control) [14] -0.21 | inhibition [15] 6% | differentiation response [16] 32.8%

CC(CCc1ccccc1)NC(=O)/C=C/c1ccccc1 (stereo not given)
61.8%: double positive events [6]
inactive: percent of DMSO control GFP [1] 92.6% | GFP response vs DMSO [2] 132% | percent response of DMSO control [3] 107% | GFP response vs DMSO [4] 92.4% | GFP response, % of DMSO [5] 81.7% | vesicle binding response [6] 129% | inhibition [7] 1.61% | superoxide response (% of plate) [8] 91.7% | aptamer binding inhibition [9] 5% | response [10] -12.9% | inhibition [11] -0.16% | response [12] 1.44% | binding (% of control) [13] 103% | efflux inhibition (fraction of control) [14] -0.13 | inhibition [15] 12% | differentiation response [16] 0%
